Laboratory results from PubChem BioAssay (NCATS).
Several values for one entry are separate records, joined by “and”; a condition that tells them apart may be missing. Equal entries are not always repeated. Records with an inconclusive call do not appear. Activity calls are given as the source filed them. The call rests on the fitted dose curve; in most records, active means well fitted curve in the direction sought with a large enough effect; inconclusive means small, poorly fitted or top-dose-only effect, or another doubt; inactive means no such curve, though single readings can be large; an effect the other way counts as inactive or inconclusive.

Key:
[1] = target: Cytochrome P450 3A4 (Homo sapiens) (UniProt P08684); test: qHTS Assay for Inhibitors and Substrates of Cytochrome P450 3A4 (AID 884); further: nearly all actives have a fitted effect of over 50% in size; further: potency means the concentration at half of the fitted maximal effect
Cytochrome P450 3A4 (Homo sapiens), sequence (P08684 whole entry, looked up): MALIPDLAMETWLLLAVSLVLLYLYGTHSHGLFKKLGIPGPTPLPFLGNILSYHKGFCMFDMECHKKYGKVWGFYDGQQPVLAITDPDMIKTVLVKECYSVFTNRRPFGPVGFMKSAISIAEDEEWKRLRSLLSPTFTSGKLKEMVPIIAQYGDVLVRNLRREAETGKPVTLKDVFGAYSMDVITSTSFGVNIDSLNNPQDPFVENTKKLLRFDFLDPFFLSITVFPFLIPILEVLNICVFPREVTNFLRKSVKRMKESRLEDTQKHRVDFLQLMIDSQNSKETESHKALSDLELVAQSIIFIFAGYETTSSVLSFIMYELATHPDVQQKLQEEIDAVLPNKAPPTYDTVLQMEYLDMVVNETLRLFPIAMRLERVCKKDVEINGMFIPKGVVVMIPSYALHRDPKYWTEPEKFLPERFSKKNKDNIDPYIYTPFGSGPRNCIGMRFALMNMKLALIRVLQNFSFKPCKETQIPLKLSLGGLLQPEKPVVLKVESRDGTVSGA
Summary of the method: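 Luminescent readout of luciferin produced by CYP3A4 (20 nM) dealkylation of Luciferin-PPXE, 25 uM (its KM). NADPH-driven reaction ran 60 min at RT after 10 min compound preincubation; data scaled to 57 uM ketoconazole as 100% inhibition.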

[2] = target: Cytochrome P450 3A4 (Homo sapiens) (UniProt P08684); test: qHTS Assay for Activators of Cytochrome P450 3A4 (AID 885); further: nearly all actives have a fitted effect of over 65% in size
Summary of the method: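 Using 20nM recombinant human CYP3A4 in potassium phosphate (200mM), substrate Luciferin-PPXE at 25uM, luminescent luciferin detection followed a 60-min RT NADPH reaction; data scaled to 57 uM ketoconazole.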

With `O=C1[C@H]2[C@H]3[C@H](O)[C@H](O)C/C(=N/OCc4ccccc4)[C@@H]3CC[C@@H]2C(=O)N1Cc1ccc2c(c1)OCO2` the Potency [1] was 2 µM (active) and the activity change, positive = activation [2] was -100% [at 11.4 µM] (inactive).
In the case of `COC(=O)[C@@H]1C[C@H]2CC[C@H](O)C[C@H]2N1Cc1ccc(Cl)cc1`, the Potency [1] is reported as 12.6 µM (active) and the Potency [2] is reported as “inactive”.
`CCC1=C(OC(=O)N(CC)CC)N2C(=O)OC(=NCc3ccccc3)[C@]2(C)[C@H]2C1=CC[C@H]1C(=O)N(CC)C(=O)[C@H]12` was tested, and the Potency [1] was 3.16 µM (active) and the Potency [2] was “inactive”.
`CCCCCCCCCCCCCCCCCC(=O)NCCc1ccc(O)c(O)c1` was tested, and the Potency [1] was “inactive”.
For `Nc1cccc(B(O)O)c1`, the Potency [1] was “inactive”.
For `Clc1ccc2nc(-c3ccccc3)[nH]c2c1`, the Potency [1] was 12.6 µM (active) and the Potency [2] was “inactive”.
In the case of `COC(=O)[C@@H]1C[C@H]2CC[C@H](O)C[C@H]2N1Cc1ccccc1OS(=O)(=O)c1ccc(C)cc1`, the Potency [1] is reported as 2 µM (active) and the Potency [2] is reported as “inactive”.
In the case of `COC(=O)[C@@H]1C[C@@]2(O)[C@@H](O)[C@@H](O)[C@@H](O)C[C@H]2N1C/C=C/c1ccccc1`, the Potency [1] is reported as “inactive”.
In the case of `C=CC[C@@H]1C=C[C@@H](O/N=C\[C@@H](OC)[C@H](C)/C=C\CC(=O)OC)[C@@H](CO)O1`, the Potency [1] is reported as 3.16 µM (active) and the activity change, positive = activation [2] is reported as -64.1% [at 11.4 µM] (inactive).
With `CCCCCCCCCCCCCCCC(=O)NCCc1ccc(O)c(O)c1` the Potency [1] was “inactive”.
With `CCC1=C2CC[C@H]3C(=O)N(c4ccccc4)C(=O)[C@H]3[C@H]2[C@@]2(C)C(=NCc3ccccc3)OC(=O)N2C1=O` the Potency [1] was 3.98 µM (active) and the Potency [2] was “inactive”.
In the case of `CCOC(=O)N/N=C1/C[C@@H](O)[C@@H](O)[C@@H]2[C@@H]3C(=O)N(Cc4ccc5c(c4)OCO5)C(=O)[C@H]3CC[C@@H]12`, the Potency [1] is reported as 3.98 µM (active) and the activity change, positive = activation [2] is reported as -82.5% [at 11.4 µM] (inactive).
In the case of `COC(=O)c1ccc(C(NC(=O)OCc2ccccc2)/C(=C/[C@@H](C)C(=O)NCc2nc3ccccc3n2C)c2cccnc2)cc1` (stereo partly drawn), the Potency [1] is reported as 2 µM (active) and the Potency [2] is reported as “inactive”.
For `C#CC(C)OC(=O)C(C)NC(=O)c1ccccc1` (stereo not drawn), the Potency [1] was “inactive”.
`CCC1=C2CC[C@H]3C(=O)N(C)C(=O)[C@H]3[C@H]2[C@@]2(C)C(=NCC(=O)OC)OC(=O)N2C1=O` was tested, and the Potency [1] was “inactive”.
With `C/C(CCN1CCCc2nc(C)c(C)cc21)=N\O[C@@H](C)c1cn([C@H](CO)Cc2ccccc2)nn1` the Potency [1] was 2 µM (active) and the activity change, positive = activation [2] was -60.4% [at 11.4 µM] (inactive) and -67% [at 11.4 µM] (inactive).
In the case of `COC(=O)c1cccc(C23CC4(C2)[C@H](CN(CC2CCCCC2)[C@@H]4c2ccccc2)C3c2ccccc2)c1` (stereo partly drawn), the Potency [1] is reported as 15.8 µM (active) and the Potency [2] is reported as “inactive”.
With `COC(=O)[C@@H]1C[C@@]2(O)[C@H](O)[C@H](O)[C@H](O)C[C@H]2N1CC1CC1` the Potency [1] was “inactive”.
For `C=CC[C@@H]1C=C[C@H](O/N=C(\C)CCN2CCCc3nc(C)c(C)cc32)[C@H](CO)O1`, the Potency [1] was 2.51 µM (active) and the activity change, positive = activation [2] was -70.1% [at 11.4 µM] (inactive).
In the case of `COC(=O)C/C=C\[C@@H](C)[C@@H](/C=N\O[C@@H](C)c1cn([C@H]2COC[C@H]2O)nn1)NS(=O)(=O)c1ccc(C)cc1`, the Potency [1] is reported as 3.98 µM (active) and the activity change, positive = activation [2] is reported as -71.6% [at 11.4 µM] (inactive).
For `COC(=O)c1cccc(C23CC4(C2)[C@H](CN(Cc2cccnc2)[C@@H]4c2ccccc2)C3c2ccc(C(F)(F)F)cc2)c1` (stereo partly drawn), the Potency [1] was 2.51 µM (active) and the Potency [2] was “inactive”.
With `COC(=O)c1ccc(C23CC4(C2)[C@H](CN(Cc2ccc(C(F)(F)F)cc2)[C@@H]4c2ccccc2)C3c2ccc(Cl)nc2)cc1` (stereo partly drawn) the Potency [1] was “inactive”.
With `CCC1=C2CC[C@H]3C(=O)N(C)C(=O)[C@H]3[C@H]2[C@@]2(Cc3ccccc3)C(=NCC(=O)OC)OC(=O)N2C1=O` the Potency [1] was 10 µM (active) and the Potency [2] was “inactive”.
For `CCC1=C2CC[C@H]3C(=O)N(CC)C(=O)[C@H]3[C@H]2[C@@]2(C)C(=NCCc3c[nH]c4ccccc34)OC(=O)N2C1=O`, the Potency [1] was 3.98 µM (active) and the Potency [2] was “inactive”.
`CCC1=C(OC(=O)N(CC)CC)N2C(=O)OC(=NCCc3c[nH]c4ccccc34)[C@]2(Cc2ccccc2)[C@H]2C1=CC[C@H]1C(=O)NC(=O)[C@H]12` was tested, and the Potency [1] was 2 µM (active) and the Potency [2] was “inactive”.
With `COC(=O)CC1Oc2cc3oc4c5ccccc5oc(=O)c4c3cc2O1` (stereo not drawn) the Potency [1] was “inactive”.
With `COc1ccc(-c2coc3cc(OC4OC(CO)C(O)C(O)C4O)cc(O)c3c2=O)cc1` (stereo not drawn) the Potency [1] was “inactive”.
With `Cn1c(=O)c(C(=O)COC(=O)c2cc(-c3ccco3)nc3ccccc23)c(N)n(Cc2ccccc2)c1=O` the Potency [1] was 12.6 µM (active).
With `CCCOc1ccc(Br)cc1-c1cc(-c2ccc(Cl)cc2)[nH]c1-c1ccncc1` the Potency [1] was 1.26 µM (active) and the Potency [2] was “inactive”.
`CN1C[C@@H]2C(c3ccc(Cl)nc3)C3(c4cccnc4)CC2(C3)[C@H]1c1ccccc1` (stereo partly drawn) was tested, and the Potency [1] was 7.94 µM (active) and the Potency [2] was “inactive”.
For `COC(=O)[C@@H]1C[C@H]2CC[C@H](O)C[C@H]2N1Cc1ccc(C(C)(C)C)cc1`, the Potency [1] was 5.01 µM (active) and the Potency [2] was “inactive”.
With `C#CCCCO/N=C1/C[C@@H](O)[C@@H](O)[C@@H]2[C@H]3C(=O)N(c4ccc(F)cc4F)C(=O)[C@@H]3CC[C@@H]12` the Potency [1] was 3.16 µM (active) and the activity change, positive = activation [2] was -61.6% [at 11.4 µM] (inactive).
For `C[C@H]1C2=C3C(C[C@H]4C(=O)N(c5ccccc5)C(=O)[C@H]4[C@H]3[C@@]3(Cc4ccccc4)C(=NCCc4c[nH]c5ccccc45)OC(=O)N3C2=O)[C@H]2C(=O)N(c3ccccc3)C(=O)[C@H]21` (stereo partly drawn), the Potency [1] was 2.51 µM (active) and the Potency [2] was “inactive”.
For `COC(=O)CNC(=O)[C@@]1(C)C=C[C@@H](Cc2ccccc2)N1C(=O)OC`, the Potency [1] was 12.6 µM (active) and the Potency [2] was “inactive”.
For `CCC1=C(OC(=O)N(CC)CC)N2C(=O)OC(=NCC(=O)OC)[C@]2(Cc2ccccc2)[C@H]2C1=CC[C@H]1C(=O)NC(=O)[C@H]12`, the Potency [1] was 6.31 µM (active) and the Potency [2] was “inactive”.
For `O=C1[C@H]2[C@H]3[C@H](O)[C@H](O)C/C(=N/OC[C@@H](O)COCc4ccco4)[C@@H]3CC[C@@H]2C(=O)N1Cc1ccc2c(c1)OCO2`, the Potency [1] was 3.16 µM (active) and the activity change, positive = activation [2] was -99.9% [at 11.4 µM] (inactive).
In the case of `O=C(O)c1sccc1S(=O)(=O)Nc1ccccc1N1CCCCC1`, the Potency [1] is reported as 15.8 µM (active) and the Potency [2] is reported as “inactive”.
For `CCC1=C(OC(=O)N(CC)CC)N2C(=O)OC(=NCC(=O)OC)[C@]2(C)[C@H]2C1=CC[C@H]1C(=O)NC(=O)[C@H]12`, the Potency [1] was 12.6 µM (active) and the Potency [2] was “inactive”.
With `FC(F)(F)c1ccc(CN2C[C@@H]3C(c4ccc(Cl)nc4)C4(c5cccnc5)CC3(C4)[C@H]2c2ccccc2)cc1` (stereo partly drawn) the Potency [1] was 15.8 µM (active) and the Potency [2] was “inactive”.
For `COC(=O)N1[C@H](Cc2ccccc2)C=C[C@]1(C)C(=O)NCc1ccc(N(C)C)cc1`, the Potency [1] was 0.794 µM (active) and the Potency [2] was “inactive”.
In the case of `O=C1[C@H]2[C@H]3[C@H](O)[C@H](O)C/C(=N/OC[C@@H](O)COCc4ccco4)[C@@H]3CC[C@@H]2C(=O)N1Cc1ccccc1`, the Potency [1] is reported as 3.16 µM (active) and the activity change, positive = activation [2] is reported as -71.1% [at 11.4 µM] (inactive).
In the case of `CC(C)=CCC/C(C)=C/CO/N=C1/C[C@@H](O)[C@@H](O)[C@@H]2[C@@H]3C(=O)N(Cc4ccc5c(c4)OCO5)C(=O)[C@H]3CC[C@@H]12`, the Potency [1] is reported as 1.58 µM (active) and the activity change, positive = activation [2] is reported as -86.9% [at 11.4 µM] (inactive).
In the case of `CNC(=O)[C@@H](Cc1ccccc1)N(C)C(=O)[C@@H](Cc1ccc2ccccc2c1)N(C)C(=O)/C=C/CC(C)(C)N`, the Potency [1] is reported as 7.94 µM (active) and the Potency [2] is reported as “inactive”.
`CCC1=C2CC[C@H]3C(=O)N(CC(=O)OC)C(=O)[C@H]3[C@H]2[C@@]2(C)C(=NCCc3c[nH]c4ccccc34)OC(=O)N2C1=O` was tested, and the Potency [1] was 6.31 µM (active) and the Potency [2] was “inactive”.
With `CCC1=C(OC(=O)N(CC)CC)N2C(=O)OC(=NCC3CC3)[C@]2(C)[C@H]2C1=CC[C@H]1C(=O)N(C)C(=O)[C@H]12` the Potency [1] was 10 µM (active) and the Potency [2] was “inactive”.
For `CCC1=C(OC(=O)N(CC)CC)N2C(=O)OC(=NCC(=O)OC)[C@]2(Cc2ccccc2)[C@H]2C1=CC[C@H]1C(=O)N(c3ccccc3)C(=O)[C@H]12`, the Potency [1] was 3.16 µM (active) and the Potency [2] was “inactive”.
For `COC(=O)c1ccc(C23CC4(C2)[C@H](CN(Cc2cccnc2)[C@@H]4c2ccccc2)C3c2ccc(C(F)(F)F)cc2)cc1` (stereo partly drawn), the Potency [1] was 5.01 µM (active) and the Potency [2] was “inactive”.
With `CCC1=C2CC[C@H]3C(=O)N(c4ccccc4)C(=O)[C@H]3[C@H]2[C@@]2(Cc3ccccc3)C(=NCCOC)OC(=O)N2C1=O` the Potency [1] was 7.94 µM (active) and the Potency [2] was “inactive”.
In the case of `COc1c(O)c(O)cc2c1oc1c3ccccc3oc(=O)c21`, the Potency [1] is reported as 25.1 µM (active) and the Potency [2] is reported as “inactive”.
`CCCNC(=O)OC[C@@H]1O[C@H](CCO/N=C(\C)CCC(=O)OC[C@@H]2O[C@H](c3ccccc3)C=C[C@@H]2Oc2ccc(OC)cc2)C=C[C@@H]1Oc1ccc(OC)cc1` was tested, and the Potency [1] was 5.01 µM (active) and the activity change, positive = activation [2] was -87% [at 11.4 µM] (inactive).
With `CCc1cc(C(C)=O)c(O)cc1OCCCCCC(C)(C)c1nn[nH]n1` the Potency [1] was 10 µM (active) and the Potency [2] was “inactive”.
For `Cn1c(N)c(C(=O)COC(=O)c2cc(-c3ccco3)nc3ccccc23)c(=O)n(Cc2ccccc2)c1=O`, the Potency [1] was 10 µM (active) and the Potency [2] was “inactive”.
With `CCCCCCNC(=O)Nc1ccc(S(=O)(=O)Nc2ccc(CCNC[C@H](O)COc3ccc(O)cc3)cc2)cc1` the Potency [1] was 7.94 µM (active) and the Potency [2] was “inactive”.
For `CC1(C)CC(=O)c2c(oc3cc4c(cc23)OCO4)C1`, the Potency [1] was 3.98 µM (active) and the Potency [2] was “inactive”.
In the case of `CCC1=C(OC(=O)N(CC)CC)N2C(=O)OC(=NCCc3c[nH]c4ccccc34)[C@]2(C)[C@H]2C1=CC[C@H]1C(=O)NC(=O)[C@H]12`, the Potency [1] is reported as 2.51 µM (active) and the Potency [2] is reported as “inactive”.
For `CCC1=C(OC(=O)N(CC)CC)N2C(=O)OC(=NCc3ccccc3)[C@]2(C)[C@H]2C1=CC[C@H]1C(=O)N(c3ccccc3)C(=O)[C@H]12`, the Potency [1] was 2.51 µM (active) and the Potency [2] was “inactive”.
With `CC(C)(C)[Si](OCC[C@@H]1C[C@@]1(C)[C@@H](NP(=O)(c1ccccc1)c1ccccc1)c1ccccc1)(c1ccccc1)c1ccccc1` the Potency [1] was 12.6 µM (active) and the Potency [2] was “inactive”.
